Screens as filed in PubChem BioAssay.
POLH inh: inhibitors of human DNA polymerase eta | recombinant Pol eta, fluorescent DNA replication assay | Potency, µM (top dose mostly 114 µM), for the others: at the highest dose activity change, negative = inhibition, most hits filed as inhibitors | 1.2% of 390,000 active | AID 588591; further: potency means the concentration at half of the fitted maximal effect; on the % scale 0 is the no-effect control and ±100 the full control effect
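Pol eta at 10 nM preincubated with compounds 15 min at room temperature; reaction started with fluorescent substrate (50 nM final) and read kinetically at 0 and 10 min.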
Pol iota inh: inhibitors of human DNA polymerase iota | Q9UNA4 | Pol iota fluorescent replication assay, 10 min | Potency, µM (doses to about 115 µM), inactives show at the highest dose activity, negative = inhibition, usual class: inhibitors | 1% of 390,000 active | AID 588590; further: potency means the concentration at half of the fitted maximal effect
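Pol iota at 10 nM preincubated 15 min with compounds at room temperature; reaction started with fluorescent substrate, 50 nM final. Fluorescence read kinetically at 0 and 10 min; buffer-only wells as negative control.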
PI5P4K alpha inh: inhibitors of human PI5P4K alpha; 1.2% of 330,000 active; max response, %; PI5P4Kalpha enzyme, ADP-Glo luminescence, 60 min; stronger effect = lower value; active means max response of -50% or lower; inconclusive means between -30% and -50%; inactive means -30% or higher; further: value at the top dose of about 77 µM; on the % scale 0 is the no-effect control and ±100 the full control effect
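Enzyme plus substrate dispensed, test compounds pinned in, then ATP (5 microM final) added. After 60 min at RT, ADP-Glo reagent 1 for 45 min and reagent 2 for 30 min preceded luminescence imaging.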
WRN helicase inh: inhibitors of human WRN helicase. Q14191. WRN helicase unwinding, fluorescent forked duplex, kinetic. Potency, µM (top dose mostly 114 µM), for the others: top-dose activity change, negative = inhibition, most hits filed as inhibitors. 0.46% of 360,000 active; further: potency means the concentration at half of the fitted maximal effect; on the % scale 0 is the no-effect control and ±100 the full control effect; nearly all actives have a fitted effect of over 55% in size
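Screening of the MLSMR collection measured strand separation of a quenched forked DNA duplex (100 nM) by 20 nM WRN with 2 mM ATP, all final. Compounds were preincubated with enzyme 15 min at room temperature.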
Pol kappa inh: inhibitors of human DNA polymerase kappa; purified Pol kappa, fluorescent DNA synthesis assay, 10 min; Q9UBT6; 0.53% of 400,000 active; Potency, µM (top dose mostly 107 µM), for inactives: at the top dose activity, negative = inhibition, usual class: inhibitors; further: potency means the concentration at half of the fitted maximal effect; on the % scale 0 is the no-effect control and ±100 the full control effect
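50 nM final substrate added after 15 min RT preincubation of 10 nM Pol kappa with compound; fluorescence read at 0 and 10 min.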
Pol beta inh: inhibitors of human DNA polymerase beta; Pol beta primer extension/strand displacement, fluorescence kinetic; Potency, µM (series often up to 114 µM), for the others: at the highest dose activity change, negative = inhibition, most hits filed as inhibitors; P06746; 1.3% of 340,000 active; further: potency means the concentration at half of the fitted maximal effect; on the % scale 0 is the no-effect control and ±100 the full control effect
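Preincubation: enzyme (10 nM) with compound, 15 min, RT. Reaction: substrate added to 50 nM final. Reads: 0 and 10 min. Analysis: normalized, Hill fit.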
ADP-Glo counter: interferes with ADP-Glo detection without enzyme present | shares compounds with PI5P4K alpha inh | ADP-Glo detection counter-screen, luciferase luminescence, no enzyme | Potency, µM (titrated, usually from 76.9 µM), without a hit: at the highest dose activity change, negative = inhibition, actives largely listed as inhibitors | 1,100 tested, under 10 active | AID 743285
* = called active by the depositor; [ ] = remark or other dose. Compounds with a hit are over-represented: about 2.8% of the library has one in this group of screens. Unless noted, the call rests on the fitted dose curve; in most records, active means well fitted curve in the direction sought with a large enough effect; inconclusive means small, poorly fitted or top-dose-only effect, or another doubt; inactive means no such curve, though single readings can be large; an effect the other way counts as inactive or inconclusive.

For O=C(Cc1ccc(F)cc1)Nc1nnc2n1CCS2 the results were POLH inh -1%, Pol iota inh 1%, Pol kappa inh -3%[60.1 µM] and Pol beta inh 2%.
For O=c1cc(COc2ccccc2Cl)nc2scc(-c3ccccc3)n12 the results were POLH inh inconclusive, Pol iota inh inconclusive, Pol kappa inh inconclusive and Pol beta inh -21%.
For COc1ccc(S(=O)(=O)Nc2cccc(S(=O)(=O)N3CCCCCC3)c2)cc1 the results were POLH inh -17%, Pol iota inh -2%, PI5P4K alpha inh 2, WRN helicase inh -14%, Pol kappa inh -7% and Pol beta inh 20%.
`CCC(=O)N(CCC(c1ccccc1)c1ccco1)Cc1cccs1` (stereo not given) gave POLH inh -23%, Pol iota inh 1%, PI5P4K alpha inh -17, WRN helicase inh -3%[57.1 µM], Pol kappa inh -9% and Pol beta inh 7%.
COCCc1nn2c(=O)cc(COC(=O)c3ccccc3C)nc2s1 was read as POLH inh -11%, Pol iota inh -13%, Pol kappa inh 0% and Pol beta inh inconclusive.
For CCOC(=O)c1c(NC(=O)c2cc3nc(-c4ccc(Br)cc4)cc(C(F)(F)F)n3n2)sc(C(C)=O)c1C the results were POLH inh 0%, Pol iota inh 5%, Pol kappa inh -9%[60.1 µM] and Pol beta inh -3%.
For O=P(O)(c1ccccc1)c1ccccc1O the results were POLH inh 13%, Pol iota inh inconclusive, PI5P4K alpha inh 0, WRN helicase inh 1%, Pol kappa inh -11% and Pol beta inh 2%.
O=C(Nc1nccs1)c1cc(-c2ccccc2)nc2ccccc12 was read as POLH inh -17%, Pol iota inh 143%, PI5P4K alpha inh 13, WRN helicase inh -20%, Pol kappa inh -9% and Pol beta inh 7%.
For CS(=O)(=O)N(CC(=O)Nc1ccc(Br)cc1)c1ccccc1Br the results were POLH inh -7%, Pol iota inh 0%, Pol kappa inh -12%[60.1 µM] and Pol beta inh 5%.
`O=C(Nc1cc(S(=O)(=O)N2CCOCC2)ccc1O)c1ccc(NS(=O)(=O)c2ccc(Cl)s2)cc1` gave POLH inh -7%, Pol iota inh -20%, PI5P4K alpha inh -59*, WRN helicase inh -17%, Pol kappa inh -6%, Pol beta inh 8% and ADP-Glo counter 3%.
O=C(CCCCCn1c(=O)[nH]c2ccccc2c1=O)N1CCN(c2ccc(Cl)cc2)CC1 was read as POLH inh 0%, Pol iota inh -1%, Pol kappa inh -9%[60.1 µM] and Pol beta inh -10%.
For O=[N+]([O-])c1ccc(S(=O)(=O)Nc2ccc(-c3ccc(N4CCCC4)nn3)cc2)cc1 the results were POLH inh -15%, Pol iota inh 20%, PI5P4K alpha inh -23, WRN helicase inh -5% and Pol kappa inh 0%.
Screening CC(NC(=O)CN1c2cccc3cccc(c23)S1(=O)=O)c1ccc(S(N)(=O)=O)cc1 (stereo not given) returned POLH inh 20µM*, Pol iota inh 28µM*, PI5P4K alpha inh -55*, WRN helicase inh inconclusive, Pol kappa inh inconclusive and ADP-Glo counter 2%.
N[C@H](C(=O)O)c1ccc(O)c(C(=O)O)c1 was read as Pol kappa inh 4%[19.4 µM].
`COc1ccc(N2CSC3=C(C#N)C(c4cccc(OC)c4OC)CC(=O)N3C2)cc1` (stereo not given) gave POLH inh 8%, Pol iota inh 57%, PI5P4K alpha inh -51*, WRN helicase inh 6%, Pol kappa inh -10%, Pol beta inh 1% and ADP-Glo counter -14%.
For COc1ccc2ccccc2c1C1CC(=O)N2CN(C3CCCCC3)CSC2=C1C#N (stereo not given) the results were POLH inh inconclusive, Pol iota inh inconclusive, PI5P4K alpha inh -56*, WRN helicase inh -2%, Pol kappa inh -44%, Pol beta inh 89µM* and ADP-Glo counter -5%.
`CN(Cc1ccccc1)C(=O)c1csc([C@H]2C[C@H](O)[C@@H](CO)O2)n1` gave PI5P4K alpha inh 0, WRN helicase inh 1% and ADP-Glo counter -3%.
For Brc1ccc2c(ccc[n+]2CCc2ccccc2)c1 the results were Pol iota inh 2% and Pol kappa inh 7%.
Screening Cc1nc2ccc(NC(=S)NC3CC3)cc2nc1C returned POLH inh -11%, Pol iota inh 57%, PI5P4K alpha inh -7, WRN helicase inh 4%, Pol kappa inh -16% and Pol beta inh 3%.
`O=C(c1cc2ccccc2[nH]1)c1cc2cc(O)ccc2[nH]1` gave Pol iota inh 7% and Pol kappa inh 6%.
Screening COc1n[nH]c(C(=O)Nc2nc3ccccc3s2)c1[N+](=O)[O-] returned POLH inh inconclusive, Pol iota inh inconclusive, PI5P4K alpha inh -54*, WRN helicase inh -6%[11.6 µM], Pol kappa inh -12%, Pol beta inh -2% and ADP-Glo counter 2%.
Cc1ccc(NC(=O)C2CCN(S(=O)(=O)c3cc([N+](=O)[O-])ccc3Cl)CC2)nc1 was read as POLH inh inconclusive, Pol iota inh inconclusive, PI5P4K alpha inh -23, WRN helicase inh -5%[11.6 µM] and Pol kappa inh inconclusive.
Clc1ccc(-c2nnc(-c3ccco3)nc2N2CCCCC2)cc1 was read as POLH inh inconclusive, Pol iota inh -8%, PI5P4K alpha inh -67*, WRN helicase inh inconclusive, Pol kappa inh -18%, Pol beta inh 40µM* and ADP-Glo counter -5%.
Screening N=C1/C(=C\c2ccc(SCc3ccccc3)o2)C(=O)N=C2SC=NN12 returned POLH inh -7%, Pol iota inh 13%, PI5P4K alpha inh -21, WRN helicase inh -13%, Pol kappa inh -20% and Pol beta inh inconclusive.
Screening O=C1COc2ccc(S(=O)(=O)NCCc3ccccc3)cc2N1 returned POLH inh -24%, Pol iota inh inconclusive, PI5P4K alpha inh -51*, WRN helicase inh -4%, Pol kappa inh -20%, Pol beta inh 13% and ADP-Glo counter 2%.
For O=C(COC(=O)CCc1nc2ccccc2c(=O)[nH]1)Nc1ccc(Cl)cn1 the results were POLH inh -34%, Pol iota inh 62%, PI5P4K alpha inh -55*, WRN helicase inh -1%, Pol kappa inh -4%, Pol beta inh 3% and ADP-Glo counter 1%.
Cc1cc(Nc2ccccc2C(=O)O)n2ncnc2n1 was read as POLH inh 6%, WRN helicase inh 7% and ADP-Glo counter 1%.
